Laboratory results as given in PubChem BioAssay (Tox21).
A number with no mark means an inactive call. Where a call stands in place of a potency, no number is given. Active and inactive are the calls of the source. The call rests on the fitted dose curve; in most records, active means well fitted curve in the direction sought with a large enough effect in the repeat runs; inconclusive means weak or mixed curves; inactive means flat fitted curve, though single readings scatter.

Assay: qHTS assay to test for compound auto fluorescence at 460 nm (blue) in HepG2 cell free culture (AID 720685)
Conditions: Cell-free culture medium, blue autofluorescence 405/460 nm; series mostly up to 91.3 µM
Source text: U.S. Tox21 Program National Center for Advancing Translational Sciences [NCATS] NIH Chemical Genomics Center [NCGC] U.S. Environmental Protection Agency [EPA] National Institutes of Environmental Health Sciences [NIEHS] National Toxicology Program [NTP] U.S. Food and Drug Administration [FDA] Tox21 Assay Overview: Compound auto fluorescence often interferes with screening of the compound library against various biological targets and signaling pathways. Some of these compounds may have fluorophoric properties. Such properties may interfere with the assay outputs resulting in false positives and/or negatives. To decrease such complications and ensure the compound activities are relevant in terms of biological response, the Tox21 10K compound library was screened for auto fluorescence. From the fluorophores used as reporter signals in our screening assays, the auto fluorescence equivalencies of compounds against three fluorophores have been evaluated: Triamterene, Fluorescein and Rose Bengal sodium for blue, green and red fluorescence, respectively. The fluorescence intensities were measured using Excitation/Emission wavelengths at 405/460nm, 485/535nm and 540/590nm for blue, green and red labels, respectively. This assay includes the blue fluorescence data.
Tox21 Assay Protocol Summary: 5 uL of culture medium (MEM containing 10% FBS) per well was dispensed into black wall/clear bottom 1536-well plates using a Multidrop Combi Dispenser (ThermoFisher Scientific, Waltham, MA). After 23 nL compound or DMSO vehicle was transferred into assay plate by a pintool work station (Kalypsys, San Diego, CA), fluorescence intensities in the assay plates were measured by an Envision (PerkinElmer, Shelton, CT) plate reader using three labels for measuring blue, green and red fluorescence at […] 460, 535 and 590nm respectively.
Potency means the concentration at half of the fitted maximal effect; tags describe the fitted curve by direction and shape or compound fluorescence and quenching.

SMILES	Potency	fluorescence, % of fluorescent control
O=C(Oc1ccccc1)c1ccccc1C(=O)Oc1ccccc1	inactive	–
CCC(C)Nc1ccc(NC(C)CC)cc1 (stereo not given)	inactive	–
O=C(OCC1CO1)C1CCCCC1C(=O)OCC1CO1 (stereo not given)	inactive	–
CCCCCCCCCCC=O	inactive	–
N=C1N=C(N)c2cc3ccccc3cc21	28.2 µM [fluorescent] (active)	–
CC(=O)OCC(C)OC(C)=O (stereo not given)	inactive	–
CCCCCCCCCCCCCCCC[N+](C)(C)CCN(Cc1ccc(OC)cc1)c1ncccn1	–	-0.0338% [at 18.6 µM]
OCc1c[nH]c2ccccc12	inactive	–
Cc1ccc(O)c(C(C)(C)C)c1	inactive	–
CCCCCCCCS(=O)C(C)Cc1ccc2c(c1)OCO2 (stereo not given)	inactive	–
NNc1nc(-c2ccccc2)cs1	inactive	–
Oc1ccc2cc(SSc3ccc4cc(O)ccc4c3)ccc2c1	inactive	–
Nc1c(Cl)cc(Cl)cc1Cl	inactive	–
COc1cccc(N)c1	inactive	–
CNc1ccc(O)cc1	inactive	–
CCCCCCCCNC(C)C(O)c1ccc(SC(C)C)cc1 (stereo not given)	inactive	–
CSc1cnc(C)cn1	inactive	–
CCOC(=O)/C=C(C)/C=C/C=C(C)/C=C/c1c(C)cc(OC)c(C)c1C	inactive	–
CCC1OCC(COc2ccc(Oc3ccccc3)cc2)O1 (stereo not given)	inactive	–
CCCCCCCC[P+](CCCCCCCC)(CCCCCCCC)CCCCCCCC	inactive	–

SMILES	Potency	fluorescence, % of fluorescent control
CS(=O)(=O)CCNCc1ccc(-c2ccc3ncnc(Nc4ccc(OCc5cccc(F)c5)c(Cl)c4)c3c2)o1	inactive	–
CCC(Cl)C(Cl)C(Cl)CC(Cl)C(Cl)C(C)Cl (stereo not given)	inactive	–
O=c1cccccc1O	inactive	–
CCc1cc(Cc2cc(CC)c(N)c(CC)c2)cc(CC)c1N	inactive	–
Cc1onc(-c2ccccc2Cl)c1C(=O)N[C@@H]1C(=O)N2[C@@H]1SC(C)(C)[C@@H]2C(=O)O	–	0.0226% [at 18.6 µM]
CCN(CCC#N)c1ccc(N=Nc2c(Cl)cc([N+](=O)[O-])cc2Cl)cc1	inactive	–
CCOC(=O)O[C@]1(C(=O)OCCl)CC[C@H]2[C@@H]3CCC4=CC(=O)C=C[C@]4(C)[C@H]3[C@@H](O)C[C@@]21C	inactive	–
Cc1onc(-c2c(Cl)cccc2Cl)c1C(=O)N[C@@H]1C(=O)N2[C@@H]1SC(C)(C)[C@@H]2C(=O)O	inactive	–
COCCCC/C(=N\OCCN)c1ccc(C(F)(F)F)cc1	inactive	–
COc1ccc(CN2CCN(C(c3ccc(F)cc3)c3ccc(F)cc3)CC2)c(OC)c1OC	inactive	–
Nc1ccc2cc(S(=O)(=O)O)cc(O)c2c1N=Nc1ccccc1C(F)(F)F	inactive	–
CC[C@@]1(O)C(=O)OCc2c1cc1n(c2=O)Cc2cc3c(CN(C)C)c(O)ccc3nc2-1	14.1 µM [fluorescent] (active)	–
Fc1ccc(C(c2ccc(F)cc2)N2CCN(C/C=C/c3ccccc3)CC2)cc1	inactive	–
O=C1C=CC(=O)N1	inactive	–
O=C1CCCCCN1SSN1CCCCCC1=O	inactive	–
CCC1=C[C@@H]2CN(C1)Cc1c([nH]c3ccccc13)[C@@](C(=O)OC)(c1cc3c(cc1OC)N(C)[C@H]1[C@@](O)(C(=O)OC)[C@H](OC(C)=O)[C@]4(CC)C=CCN5CC[C@]31[C@@H]54)C2	inactive	–
CCCCCCCCOc1ccccc1C(=O)Nc1ccc(C(=O)OCC[N+](C)(CC)CC)cc1	inactive	–
c1ccc(CSCc2ccccc2)cc1	inactive	–
c1cc(C(c2ccc(OCC3CO3)cc2)c2ccc(OCC3CO3)cc2)ccc1OCC1CO1 (stereo not given)	inactive	–
O=c1[nH]sc2ccccc12	inactive	–
